RE007 growth inh – less growth of the S. pombe RE007 Vpr strain. S. pombe RE007 Vpr strain, BacTiter-Glo ATP luminescence, 24 h. Potency, µM (titrated, usually from 92.2 µM), hits mostly inhibitors. actives 0.21% (n = 360,000). AID 651644; active = well fitted falling curve with a large enough effect; inconclusive = small, poorly fitted or top-dose-only effect; inactive = no such curve, though single readings can be large or run the other way; note: nearly all actives have a fitted effect of over 50% in size
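Fission yeast RE007 carrying one integrated HIV-1 vpr copy, seeded at OD 0.01 in PMG+AL medium with 23 nL pinned compound. Grown 24 h at 30 degrees; viability read by BacTiter-Glo luminescence after 5 min.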
AmpC no deterg – blocks E. coli AmpC beta-lactamase in detergent-free assay | P00811 | AmpC nitrocefin hydrolysis, absorbance 480 nm, 0.0001% Triton | Potency, µM (series often up to 57.1 µM), hits mostly inhibitors | actives 0.52% (n = 330,000) | AID 485341; note: nearly all actives have a fitted effect of over 20% in size
Target sequence (P00811 whole entry, looked up): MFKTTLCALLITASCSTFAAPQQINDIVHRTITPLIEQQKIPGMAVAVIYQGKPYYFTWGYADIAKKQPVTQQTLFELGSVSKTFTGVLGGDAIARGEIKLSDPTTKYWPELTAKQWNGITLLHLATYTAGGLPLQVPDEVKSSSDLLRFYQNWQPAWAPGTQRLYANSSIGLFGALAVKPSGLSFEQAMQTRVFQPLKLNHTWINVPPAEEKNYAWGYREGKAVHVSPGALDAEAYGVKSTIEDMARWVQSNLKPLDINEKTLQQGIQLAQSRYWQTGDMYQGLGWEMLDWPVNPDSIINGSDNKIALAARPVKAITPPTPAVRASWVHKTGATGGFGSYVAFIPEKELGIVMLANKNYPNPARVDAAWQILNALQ
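AmpC (5.3 nM in the dispensed reagent) in 20 mM phosphate pH 7.0 with 0.01% (detergent screen) or 0.0001% Triton X-100 was preincubated with compounds for 15 min at room temperature. Nitrocefin was then added from an 800 uM solution, and hydrolysis was followed at 480 nm.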
Sm TGR inh – inhibitors of Schistosoma mansoni thioredoxin glutathione reductase; purified TGR, DTNB reduction, TNB absorbance 405 nm; actives 3% (n = 360,000); Q962Y6; Potency, µM (doses to about 114 µM), most hits filed as inhibitors; note: nearly all actives have a fitted effect of over 60% in size
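First, TGR (20 nM dispensed) and NADPH were mixed with compound. Second, a 15 min room-temperature incubation followed. Third, further NADPH and then DTNB were added to start the reaction. Finally, TNB absorbance was monitored kinetically.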
AmpC detergent – blocks E. coli AmpC beta-lactamase in detergent assay; AmpC hydrolysis of nitrocefin, absorbance 480 nm, 0.01% Triton; actives 0.041% (n = 370,000); AID 485294; Potency, µM (series often up to 114 µM), usual class: inhibitors; P00811; note: nearly all actives have a fitted effect of over 25% in size
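20 mM phosphate pH 7.0 + 0.01% (detergent screen) or 0.0001% Triton X-100; 5.3 nM AmpC reagent; cpd preinc 15 min RT; nitrocefin (800 uM stock) to start; A480 q20 s × 4 min; Activity was normalised to no-enzyme and no-compound control wells.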
SARS PLpro yeast – inhibitors of SARS-CoV papain-like protease in yeast | S. cerevisiae expressing SARS-CoV PLpro, growth rescue | Potency, µM (titrated, usually from 32.9 µM), actives largely listed as activators | actives 0.19% (n = 330,000) | AID 485353; calls by dose curve; note: nearly all actives have a fitted effect of over 55% in size
TbPYK inhibitor – inhibitors of Trypanosoma brucei pyruvate kinase | Q57TT1 | TbPYK enzyme, Kinase-Glo Plus ATP luminescence, 45 min | Potency, µM (top dose mostly 76.8 µM), usual class: inhibitors | actives 0.12% (n = 410,000) | AID 624173; note: nearly all actives have a fitted effect of over 50% in size
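Assay buffer: 50 mM TEA pH 7.2, 100 mM KCl, 10 mM MgCl2, 0.05% BSA, 0.01% Tween-20. Pyruvate kinase from T. brucei plus substrate met compound, then ADP (130 uM final). Luminescence was read post 45 min RT.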
Hits are given with their value; i = inactive; ? = inconclusive; nt = no result given; [ ] = dose if it differs, or a comment. Hits are enriched below; roughly 3.3% of the tested compounds scored in any of these assays. Unless noted, calls come from the whole dose curve; as a rule, active = well fitted curve in the direction sought with a large enough effect; inconclusive = small, poorly fitted or top-dose-only effect, or another doubt; inactive = no such curve, though single readings can be large; an effect the other way counts as inactive or inconclusive.

SMILES	RE007 growth inh	AmpC no deterg	Sm TGR inh	AmpC detergent	SARS PLpro yeast	TbPYK inhibitor
O=C(Cn1nc(C(F)(F)F)c2c1CCCC2)Nc1cccc(Cl)c1	nt	nt	i	i	nt	i
O=C(Cn1c(=O)n(Cc2ccco2)c(=O)c2c3c(sc21)CCCC3)Nc1ccccc1	i	?	50.1µM	?	i	i
O=C(/C=C/c1ccco1)NC(=S)NNC(=O)c1ccco1	i	i	39.8µM	i	i	i
CCn1c(CN2CCCCC2)nc2cc(NC(=O)COc3ccc([N+](=O)[O-])cc3)ccc21	nt	nt	i	i	nt	i
N#CC1=C(N)Oc2cc(O)c(Cl)cc2C1c1cccnc1 (stereo not drawn)	i	i	31.6µM	i	i	i
NS(=O)(=O)c1ccc(NS(=O)(=O)c2ccc(NC(=O)c3ccc(-c4ccccc4)cc3)cc2)cc1	i	11µM	i	i	i	i
Cc1ccccc1-c1nc(CS(=O)(=O)CC(=O)NCCCN2CCOCC2)c(C)o1	i	i	?	i	i	i
CCOc1ccc(NC(=O)CN(C)C(=O)C2CC(=O)N(Cc3ccco3)C2)cc1OCC (stereo not drawn)	i	i	44.7µM	?	i	i
NS(=O)(=O)c1ccc(N2N=C(c3ccccc3)CC2c2cccc(F)c2)cc1 (stereo not drawn)	i	i	i	?	i	i
COc1ccc(S(=O)(=O)NCc2ccc(C(=O)NCc3ccccc3)cc2)cc1	nt	nt	i	i	nt	i
Cc1csc2nc(COc3ccc(NC(=O)C(C)C)cc3)cc(=O)n12	nt	nt	i	i	nt	i
COc1ccc(/C=N/NC(=O)c2ccc(Cn3cc([N+](=O)[O-])cn3)o2)cc1O	i	i	i	?	i	i
O=C(O)CC1(CC(=O)N2CCC(C(=O)O)CC2)CCCC1	i	i	i	44.7µM	i	i
Cc1ccc(C)c(NC(=O)Cn2c(=O)n(CC3CCCO3)c(=O)c3ccccc32)c1 (stereo not drawn)	nt	nt	i	i	nt	i
COc1cccc(NS(=O)(=O)c2ccc3[nH]cc(C(=O)NCCc4ccc(C)cc4)c(=O)c3c2)c1	nt	6.3µM	i	i	i	i
CCOc1cc(/C=C2\COc3ccccc3C2=O)cc(Br)c1OCC(=O)N(C)C	i	i	11.2µM	i	i	i
CC1(c2nnc(Cc3ccccc3)o2)CC(c2ccc([N+](=O)[O-])cc2)=NO1 (stereo not drawn)	i	i	6.3µM	i	i	i
Cc1cc(=O)oc2ccc(OCC(=O)N3CCC(C)CC3)cc12	i	i	18µM	?	i	i
CCN(CC)CCCNC(=O)c1c(C)oc2ncn(CC(C)C)c(=O)c12	nt	nt	i	i	nt	i
CCCOc1ccc(C(=O)CCN2CCCCC2)cc1	18µM	i	0.32µM	i	i	i
O=C(N/N=C/c1c(O)n(CCc2ccc(F)cc2)c(=O)[nH]c1=O)c1ccccc1	i	i	?	i	i	i
Cc1ccc(CNC(=O)Cn2c(=O)ccc3cc(S(=O)(=O)N4CCC(C)CC4)ccc32)cc1	nt	nt	i	i	nt	i
CNC(=O)c1nnsc1S(=O)c1ccc(Cl)cc1 (stereo not drawn)	35µM	i	0.32µM	?	i	i
Cc1cc(C)cc(NC(=O)CSc2nc3c(c(=O)n2C)SC(C)C3)c1 (stereo not drawn)	i	i	i	?	i	i
CNc1sc(C(=O)c2cccs2)c(N)c1-c1nc2ccccc2s1	?	i	i	i	i	?
CC(C)(C)OC(=O)N1CCc2nc(N3CCN(c4ncccn4)CC3)ncc2C1	nt	nt	i	i	nt	i
CC(C)Sc1ncc(Cl)c(C(=O)Nc2nnc(C(C)C)s2)n1	nt	nt	i	i	nt	i
Nc1ccc(C(=O)Oc2ccc([N+](=O)[O-])cc2)c(O)c1	nt	i	28µM	i	i	nt
CCOC(=O)C1CCC(CN(Cc2c(Cl)cccc2Cl)S(=O)(=O)c2ccc(Cl)cc2)CC1 (stereo not drawn)	nt	nt	i	i	nt	i

Compound activity (PubChem)
